{
  "source": "PubChem BioAssay",
  "note": "Values without a mark were called inactive. Activity calls are given as the source filed them. Cut-off read from the data, not from the text of the source, unless noted: active = inhibition above about 42%; inactive = the rest.",
  "data": [
    {"system": "not listed separately", "assay": "StAR promoter reporter inhibitors, counter-screen for LRH-1 inverse agonist project, cell-based, luminescence, high throughput (AID 651611; in the data active = inhibition above about 28%)", "conditions": "StAR promoter luciferase reporter counterscreen, at 3.6 µM, stronger effect = higher value", "values": [
      {"smiles": "O=C(Cc1cccs1)N/N=C\\c1ccc([N+](=O)[O-])s1", "inhibition": "12.1%"},
      {"smiles": "COc1ccc(N2C(=O)C(Cl)=C(N3CCOCC3)C2=O)cc1", "inhibition": "6.88%"},
      {"smiles": "COc1ccc(NC(=O)CSc2nc(N)c(-c3ccccc3)c(=O)[nH]2)cc1", "inhibition": "9.25%"},
      {"smiles": "Cc1ccc(S(=O)(=O)NCc2ccncc2)c(C)c1C", "inhibition": "17.9%"},
      {"smiles": "COc1cc(C2c3cc4c(cc3OC(NNC(N)=S)C2C)OCO4)cc(OC)c1OC", "note": "(centres undefined)", "inhibition": "49.2% (active)"},
      {"smiles": "NC(=S)N/N=C/c1ccc(-c2ccc([N+](=O)[O-])cc2)o1", "inhibition": "-7.04%"},
      {"smiles": "CCOc1ccc(NC(=O)COC(=O)COc2cccc3c2OC(C)(C)C3)cc1", "inhibition": "1.8%"},
      {"smiles": "O=C(Nc1ccc2c(c1)CCCN2C(=O)c1ccco1)c1cc([N+](=O)[O-])ccc1Cl", "inhibition": "51.9% (active)"},
      {"smiles": "Cc1cc(NCCCCCCCNc2cc(C)nc3cc([N+](=O)[O-])ccc23)c2ccc([N+](=O)[O-])cc2n1", "inhibition": "-0.67%"},
      {"smiles": "NC(=S)N/N=C/c1ccc(C(F)(F)F)cc1", "inhibition": "-1.87%"},
      {"smiles": "CSc1nc(SCC(=O)NCc2ccco2)c2c3c(sc2n1)COC(C)(C)C3", "inhibition": "6.43%"},
      {"smiles": "Cc1cc(Br)ccc1NC(=O)CSc1nnc(CN2CCOCC2)n1C", "inhibition": "15.4%"},
      {"smiles": "O=C(c1ccc(=O)n(Cc2ccccc2)n1)N1CCN(C/C=C/c2ccccc2)CC1", "inhibition": "2.26%"},
      {"smiles": "Nc1nc(-c2ccccc2)c(CCCOc2ccc(NC(=O)CBr)cc2)c(=O)[nH]1", "inhibition": "15.7%"},
      {"smiles": "COc1cc([N+](=O)[O-])ccc1NC(=O)Cn1ccsc1=N", "inhibition": "4.07%"},
      {"smiles": "CC(=O)Nc1ccc(NC(=O)CSc2nnnn2C2CCCCC2)cc1", "inhibition": "17%"},
      {"smiles": "O=Cc1ccc2c(c1)CCN2Cc1ccccc1", "inhibition": "4.56%"},
      {"smiles": "CCn1c2ccccc2c2cc(C3C(C#N)=C(N)Oc4n[nH]c(COC)c43)ccc21", "note": "(centres undefined)", "inhibition": "44.9% (active)"},
      {"smiles": "COc1ccc(-c2cc(C(F)F)n3ncc(C(=O)N4CCc5ccccc5C4)c3n2)cc1", "inhibition": "17.2%"},
      {"smiles": "Cc1cc(C)c2nc(NC(=O)c3ccc([N+](=O)[O-])o3)sc2c1", "inhibition": "-2.6%"},
      {"smiles": "CCNC(=S)N1CCN(c2nc(CC)nc3sc4c(c23)CCCC4)CC1", "inhibition": "1.42%"},
      {"smiles": "COc1ccccc1N1CCN(C(=O)C2c3ccccc3Oc3ccccc32)CC1", "inhibition": "34.4% (active)"},
      {"smiles": "O=C(CN1C(=O)CCC1=O)Nc1ccc(Br)cc1", "inhibition": "15.1%"},
      {"smiles": "COc1ccc(OC)c(C2NC(=O)c3sc(=S)n(-c4ccccc4)c3N2)c1", "note": "(centres undefined)", "inhibition": "10.5%"}
    ]},
    {"target": "Nuclear receptor subfamily 5 group A member 2 (Homo sapiens) (UniProt O00482)", "sequence (O00482 whole entry, looked up)": "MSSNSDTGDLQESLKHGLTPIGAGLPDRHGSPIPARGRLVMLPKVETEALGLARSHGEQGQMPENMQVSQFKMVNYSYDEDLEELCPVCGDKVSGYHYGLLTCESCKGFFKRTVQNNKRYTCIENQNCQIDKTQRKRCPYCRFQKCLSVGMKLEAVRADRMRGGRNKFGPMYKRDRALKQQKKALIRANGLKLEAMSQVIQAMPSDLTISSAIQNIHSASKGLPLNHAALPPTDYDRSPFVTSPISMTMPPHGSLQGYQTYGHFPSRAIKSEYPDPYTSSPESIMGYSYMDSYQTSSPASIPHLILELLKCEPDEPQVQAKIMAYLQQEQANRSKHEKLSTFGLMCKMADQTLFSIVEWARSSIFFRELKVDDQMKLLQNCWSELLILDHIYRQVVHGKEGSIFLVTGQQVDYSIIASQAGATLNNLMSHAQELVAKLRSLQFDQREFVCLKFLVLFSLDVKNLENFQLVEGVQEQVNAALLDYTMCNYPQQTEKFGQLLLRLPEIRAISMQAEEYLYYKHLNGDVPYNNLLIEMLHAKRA", "assay": "LRH-1 (NR5A2) inverse agonists, retest, confirmation, cell-based, luminescence (AID 651613);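 note: HEK293T cells co-transfected with LRH-1 and StAR promoter luciferase reporter; 0% = vehicle wells and 100% = parental cells lacking receptor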", "conditions": "cell-based LRH-1 luciferase reporter, inverse agonism; at 3.6 µM; stronger effect = higher value", "values": [
      {"smiles": "COC(=O)CNC(=O)c1nn(-c2cccc(OC)c2)c(=O)c2ccccc12", "inhibition": "35.9%"},
      {"smiles": "CCc1cc(=O)oc2c(C)c(OCC(=O)NCCN3CCOCC3)ccc12", "inhibition": "48.5% (active)"},
      {"smiles": "Cc1onc(-c2ccccc2)c1C(=O)O/N=C(\\N)c1ccc([N+](=O)[O-])o1", "inhibition": "64.5% (active)"},
      {"smiles": "Cc1ccc(SCC(=O)Nc2ccc(N3CCOCC3)cc2)c(C)c1", "inhibition": "63.3% (active)"},
      {"smiles": "Cc1nn(Cc2ccc(Cl)cc2)c(C)c1NC(=O)c1noc2c1CCCCC2", "inhibition": "46.8% (active)"},
      {"smiles": "CCOc1ccc(NC(=O)CSc2nc3c(c(=O)n2-c2ccccc2OC)SCC3)cc1", "inhibition": "63.1% (active)"},
      {"smiles": "C/C(=N\\NC(N)=S)c1ccncc1", "inhibition": "54.2% (active)"},
      {"smiles": "CCN(CC)c1nc(C)c(C(C)=O)cc1C#N", "inhibition": "32.7%"},
      {"smiles": "Cn1c(=O)oc2cc(NC(=O)CCl)ccc21", "inhibition": "61.6% (active)"},
      {"smiles": "COc1ccc(OC)c(C2C3=C(COC3=O)Nc3cc4c(cc32)OCO4)c1", "note": "(centres undefined)", "inhibition": "27.6%"},
      {"smiles": "CCOCC(=O)Nc1cccc(C(=O)OCC)c1", "inhibition": "36.9%"},
      {"smiles": "C=CCNc1nc2c(c(=O)n(C)c(=O)n2C)n1CCCCCC", "inhibition": "73% (active)"},
      {"smiles": "O=C(c1c(F)c(F)c(F)c(F)c1F)N1CCN(c2cccc(C(F)(F)F)c2)CC1", "inhibition": "49.5% (active)"},
      {"smiles": "COc1cc(CCNc2ccc3nnc(-c4ccccc4)n3n2)cc(OC)c1OC", "inhibition": "37.5%"},
      {"smiles": "O=C1CCN(CCCN2CCC(=O)N(Cc3ccccc3)C2=S)C(=S)N1Cc1ccccc1", "inhibition": "27.2%"},
      {"smiles": "CCC(C)Nc1nc(-c2cccc(OC)c2O)nc2ccccc12", "note": "(centres undefined)", "inhibition": "52.4% (active)"},
      {"smiles": "O=C(Cc1cccs1)N/N=C\\c1ccc([N+](=O)[O-])s1", "inhibition": "64.9% (active)"},
      {"smiles": "COc1ccc(N2C(=O)C(Cl)=C(N3CCOCC3)C2=O)cc1", "inhibition": "34.9%"},
      {"smiles": "COc1ccc(NC(=O)CSc2nc(N)c(-c3ccccc3)c(=O)[nH]2)cc1", "inhibition": "63.2% (active)"},
      {"smiles": "Cc1ccc(S(=O)(=O)NCc2ccncc2)c(C)c1C", "inhibition": "56.9% (active)"},
      {"smiles": "COc1cc(C2c3cc4c(cc3OC(NNC(N)=S)C2C)OCO4)cc(OC)c1OC", "note": "(centres undefined)", "inhibition": "35.4%"},
      {"smiles": "NC(=S)N/N=C/c1ccc(-c2ccc([N+](=O)[O-])cc2)o1", "inhibition": "52.5% (active)"},
      {"smiles": "CCOc1ccc(NC(=O)COC(=O)COc2cccc3c2OC(C)(C)C3)cc1", "inhibition": "61.5% (active)"},
      {"smiles": "O=C(Nc1ccc2c(c1)CCCN2C(=O)c1ccco1)c1cc([N+](=O)[O-])ccc1Cl", "inhibition": "39.3%"},
      {"smiles": "Cc1cc(NCCCCCCCNc2cc(C)nc3cc([N+](=O)[O-])ccc23)c2ccc([N+](=O)[O-])cc2n1", "inhibition": "26.2%"},
      {"smiles": "NC(=S)N/N=C/c1ccc(C(F)(F)F)cc1", "inhibition": "48.1% (active)"},
      {"smiles": "CSc1nc(SCC(=O)NCc2ccco2)c2c3c(sc2n1)COC(C)(C)C3", "inhibition": "54.7% (active)"},
      {"smiles": "Cc1cc(Br)ccc1NC(=O)CSc1nnc(CN2CCOCC2)n1C", "inhibition": "47.8% (active)"},
      {"smiles": "O=C(c1ccc(=O)n(Cc2ccccc2)n1)N1CCN(C/C=C/c2ccccc2)CC1", "inhibition": "52.9% (active)"},
      {"smiles": "Nc1nc(-c2ccccc2)c(CCCOc2ccc(NC(=O)CBr)cc2)c(=O)[nH]1", "inhibition": "61.6% (active)"},
      {"smiles": "COc1cc([N+](=O)[O-])ccc1NC(=O)Cn1ccsc1=N", "inhibition": "59.9% (active)"},
      {"smiles": "CC(=O)Nc1ccc(NC(=O)CSc2nnnn2C2CCCCC2)cc1", "inhibition": "57.9% (active)"},
      {"smiles": "O=Cc1ccc2c(c1)CCN2Cc1ccccc1", "inhibition": "56.6% (active)"},
      {"smiles": "CCn1c2ccccc2c2cc(C3C(C#N)=C(N)Oc4n[nH]c(COC)c43)ccc21", "note": "(centres undefined)", "inhibition": "50.8% (active)"},
      {"smiles": "COc1ccc(-c2cc(C(F)F)n3ncc(C(=O)N4CCc5ccccc5C4)c3n2)cc1", "inhibition": "58.3% (active)"},
      {"smiles": "Cc1cc(C)c2nc(NC(=O)c3ccc([N+](=O)[O-])o3)sc2c1", "inhibition": "50.8% (active)"},
      {"smiles": "CCNC(=S)N1CCN(c2nc(CC)nc3sc4c(c23)CCCC4)CC1", "inhibition": "48.3% (active)"},
      {"smiles": "COc1ccccc1N1CCN(C(=O)C2c3ccccc3Oc3ccccc32)CC1", "inhibition": "26%"},
      {"smiles": "O=C(CN1C(=O)CCC1=O)Nc1ccc(Br)cc1", "inhibition": "60.2% (active)"},
      {"smiles": "COc1ccc(OC)c(C2NC(=O)c3sc(=S)n(-c4ccccc4)c3N2)c1", "note": "(centres undefined)", "inhibition": "53.5% (active)"}
    ]}
  ]
}
